Hit rate of the full screen: of about 370,000 compounds, about 4,700 (1.3%) were called active.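 The calls were made as follows: active = inhibition above the plate cutoff, the mean of all test compounds on that plate plus 3 SD (cut at about 35% in these data); inactive = the rest.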 The list comes from a sample in which actives are over-represented; it also holds similar structures and randomly drawn compounds.

This test is described as follows: binders of r(CAG) RNA repeats, primary screen, biochemical, fluorescence (AID 651821).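 Also: 0% = DMSO alone and 100% = 100 µM mitoxantrone as full dye displacement; higher means more dye released from RNA so lower well fluorescence.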 Conditions: r(CAG) RNA repeat, TO-PRO-1 dye displacement fluorescence; at 3 µM; stronger effect = higher value.
The inhibition is the relative decrease from the control value, in per cent. Consider `Cc1cc(OC(=O)NCCc2ccc(F)cc2)ccc1F`, for which the inhibition was 1.32% (inactive).
On to `O=C(NCc1ccccc1)[C@H]1CCCN1C(=O)[C@H]1CCCN1C(=O)c1cc(F)cc(F)c1`, for which the inhibition is -2.08% (inactive).
Then `CCOC(=O)[C@]12CCCC3=C1N(CCC3)C(=O)[C@@H](CC(=O)NCc1cccs1)C2`, with -1.37% (inactive).
As for `COC(=O)C1=C(C)N(Cc2ccccc2C(F)(F)F)C(=NCc2ccc(C(F)(F)F)cc2)NC1c1ccc(F)cc1` (centres undefined), the inhibition was 1.68% (inactive).
Regarding `Cc1nc2ccc(C(=O)N3CCN(C(=O)C(C)(C)C)CC3)cc2n1C1CCCC1`, the inhibition is 0.89% (inactive).
For `Cc1cc(C)cc(NC(=O)N2CCC(N(C)CCC(C)C)CC2)c1` the value was 3.3% (inactive); for `CC(C)[C@@H](C)/C=C/[C@@H](C)[C@H]1CC[C@@H]2[C@]1(C)CCC1[C@]23C=C[C@]2(C[C@@H](O)CC[C@]12C)N(c1ccc([N+](=O)[O-])cn1)O3` (some centres undefined), 27.1% (inactive); for `COc1ccccc1C(=O)CSc1nnc(-c2ccccn2)n1-c1ccccc1`, 5.14% (inactive).
For `CCc1ccc(C(=O)CSc2nnc(C)c(=O)[nH]2)cc1` the value was 1.9% (inactive).
As for `Cc1cc(NS(=O)(=O)c2ccc(NC(=O)c3cccc(OC(F)F)c3)cc2)nc(C)n1`, the inhibition was 4.48% (inactive).
Take `CCN(CC)C(=O)CC[C@@H]1CC[C@]2(CCCN(S(=O)(=O)C3CCCCC3)C2)O1`: the inhibition is -0.19% (inactive).
Regarding `N#Cc1c(-c2ccccc2)nc(SCc2ccc([N+](=O)[O-])cc2)[nH]c1=O`, the inhibition was 74% (active).
For `COC(=O)CSc1ncnc2c1cnn2-c1ccc(C)cc1C` the value was -5.94% (inactive); for `CCOC(=O)c1oc2c(CN3CCN(C)CC3)c(O)ccc2c(=O)c1-c1ccc(Br)cc1`, -3.79% (inactive).
For `COc1ccc(CNC(=O)COC(=O)C2=Cc3ccccc3OC2)cc1` the value was 78.9% (active); for `CC1(C(=O)NS(=O)(=O)c2ccc3ccccc3c2)CCN1C(=O)C1(c2ccc(Cl)cc2)CCC1` (centres undefined), 68.5% (active); for `CCCCc1ccc(S(=O)(=O)NC(=O)C2(C)CCN2C(=O)c2ccccc2)cc1` (centres undefined), 32.5% (inactive).
Regarding `O=C1c2cccc3cccc(c23)C(=O)N1CCCCCc1n[nH]c(=S)o1`, the inhibition was 38.4% (active).
Then `CC(NCC(=O)Nc1cc(Cl)cc(Cl)c1)c1ccccc1` (centres undefined), with -5.58% (inactive); and `O=C(CSc1nnc(COc2ccccc2)n1Cc1ccco1)c1ccc2ccccc2c1`, with 10.1% (inactive).
For `COC(=O)C1CN(Cc2ccc(F)cc2)CCS(=O)(=O)N1Cc1ccc(Cl)cc1` (centres undefined) the value was 2.48% (inactive).
Take `Nc1nc(CSc2nnnn2-c2ccccc2)nc(Nc2ccccc2)n1`: the inhibition was 7.48% (inactive).
As for `CCC(CC)C(=O)Nc1ccc(S(=O)(=O)Nc2nccs2)cc1`, the inhibition was 3.15% (inactive).
Then `Cc1ccc(S(=O)(=O)Nc2nc3ccccc3s2)cc1[N+](=O)[O-]`, with 45% (active).
